{"source": "PubChem BioAssay AID2490", "about": "(National Center for Advancing Translational Sciences (NCATS), 2010)", "note": "Calls of active or inactive are those of the source. The call rests on the fitted dose curve.", "data": [{"target": "Thyroid hormone receptor beta (Homo sapiens) (UniProt P10828)", "sequence (P10828 whole entry, looked up, the tested form may be a part)": "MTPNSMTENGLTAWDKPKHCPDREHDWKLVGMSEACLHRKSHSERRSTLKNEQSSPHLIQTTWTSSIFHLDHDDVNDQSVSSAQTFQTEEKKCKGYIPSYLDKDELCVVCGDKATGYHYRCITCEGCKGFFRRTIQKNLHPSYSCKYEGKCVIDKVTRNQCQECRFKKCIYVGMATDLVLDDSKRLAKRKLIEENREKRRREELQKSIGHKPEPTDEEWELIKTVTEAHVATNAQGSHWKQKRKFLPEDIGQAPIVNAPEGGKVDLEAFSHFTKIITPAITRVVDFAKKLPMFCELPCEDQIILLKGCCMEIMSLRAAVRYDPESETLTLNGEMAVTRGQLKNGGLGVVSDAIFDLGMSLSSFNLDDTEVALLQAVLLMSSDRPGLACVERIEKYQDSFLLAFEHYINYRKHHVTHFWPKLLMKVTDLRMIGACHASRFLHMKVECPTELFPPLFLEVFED", "experiment": "Secondary Confirmation Assay for Inhibitors of the Interaction of Thyroid Hormone Receptor and Steroid Receptor Coregulator 2, Texas Red Fluoroprobe", "settings": "TRb LBD / Texas Red SRC2 peptide fluorescence polarization", "text": "NIH Molecular Libraries Probe Production Network [MLPCN] NIH Chemical Genomics Center [NCGC] MLPCN Grant: DK058080 Assay Provider: R. Kip Guy, St. Jude Children's Research Hospital NCGC Assay Overview: Thyroid receptor (TR) regulates many homeostatic processes including basal metabolism, cardiovascular function, body weight, and lipid trafficking. TR modulators are potential therapeutics for obesity and hyperlipidemias but current thyroid analogs have undesirable side effects, particularly cardiac stimulation. To identify inhibitors that specifically prevent the interaction of TR with the steroid receptor coregulator 2 (SRC2), a fluorescence polarization assay was screened (Arnold et al., 2006). This assay detects the interaction of the ligand-binding domain of human TRb with a Texas Red labeled SRC2 peptide, corresponding to a 20 amino acid region of the nuclear receptor interaction domain. Small molecule inhibitors that block the interaction of TR and SRC2 are detected by a decrease in fluorescence polarization.\nNCGC Assay Protocol Summary: Twenty uL/well 0.6 uM TRb and 20 nM Texas Red labeled SRC2-2 in protein buffer (20mM Tris hydrochloride, pH 7.4, 100mM NaCl, 10% glycerol, 1mM EDTA, 0.01% NP-40, 1mM DTT, 1uM T3 and 4% DMSO) was dispensed into black solid 384-well plates (Costar 3710) using a Biomek FX (Beckman Coulter) liquid handling system. Following transfer of 260 nL compound (ranging from 7 nM to 130 uM), the plates were incubated 3 hr at ambient temperature. The plates were read by an Envision (Perkin Elmer) to detect fluorescence polarization of SRC2 Texas Red (555 nm excitation and 632 nm emission). Arnold, L. A.; Estebanez-Perpina, E.; Togashi, M.; Shelat, A.; Ocasio, C. A.; McReynolds, A. C.; Nguyen, P.; Baxter, J. D.; Fletterick, R. J.; Webb, P.; Guy, R. K. A high-throughput screening method to identify small molecule inhibitors of thyroid hormone receptor coactivator binding. Sci STKE 2006, p 13.", "values": [{"smiles": "CCC(OC(=O)c1ccc(S(C)(=O)=O)c([N+](=O)[O-])c1)C(=O)NC1C2CC3CC(C2)CC1C3", "note": "(stereo not given)", "Potency": "1.1 µM (active)"}, {"smiles": "CN(C(=O)COC(=O)c1ccc(S(C)(=O)=O)c([N+](=O)[O-])c1)c1ccccc1", "Potency": "1.6 µM (active)"}, {"smiles": "CS(=O)(=O)c1ccc(C(=O)OCC(=O)Nc2ccc(OC(F)(F)F)cc2)cc1[N+](=O)[O-]", "outcome": "inactive"}, {"smiles": "CS(=O)(=O)c1ccc(C(=O)OCC(=O)NC(=O)C2CCCCC2)cc1[N+](=O)[O-]", "Potency": "1.4 µM (active)"}, {"smiles": "CC(=O)N1CCN(C(=O)COC(=O)c2ccc([S+](C)(=O)[O-])c([N+](=O)[O-])c2)CC1", "outcome": "inactive"}, {"smiles": "CS(=O)(=O)c1ccc(C(=O)OCC(=O)N2CCNc3ccccc32)cc1[N+](=O)[O-]", "Potency": "1.1 µM (active)"}, {"smiles": "CS(=O)(=O)c1ccc(C(=O)OCC(=O)NC2C3CC4CC(C3)CC2C4)cc1[N+](=O)[O-]", "note": "(stereo not given)", "Potency": "1.6 µM (active)"}, {"smiles": "O=C(COC(=O)c1cc([N+](=O)[O-])ccc1Cl)NC1C2CC3CC(C2)CC1C3", "note": "(stereo not given)", "outcome": "inactive"}, {"smiles": "CS(=O)(=O)c1ccc(C(=O)OCC(=O)N2CCC(c3ccccc3)CC2)cc1[N+](=O)[O-]", "Potency": "6.2 µM (active)"}, {"smiles": "CS(=O)(=O)c1ccc(C(=O)OCC(=O)N2CCOCC2)cc1[N+](=O)[O-]", "outcome": "inactive"}, {"smiles": "CC(OC(=O)c1ccc(S(C)(=O)=O)c([N+](=O)[O-])c1)C(=O)NC1C2CC3CC(C2)CC1C3", "note": "(stereo not given)", "Potency": "1.4 µM (active)"}, {"smiles": "CS(=O)(=O)c1ccc(-c2nnc(-c3ccccc3)s2)cc1[N+](=O)[O-]", "outcome": "inactive"}, {"smiles": "Cc1ccc(-c2csc(-c3ccc(S(C)(=O)=O)c([N+](=O)[O-])c3)n2)cc1", "Potency": "36.8 µM (active)"}, {"smiles": "CC1(C)C2CCC1(C)C(NC(=O)COC(=O)c1ccc(S(C)(=O)=O)c([N+](=O)[O-])c1)C2", "note": "(stereo not given)", "Potency": "4.3 µM (active)"}, {"smiles": "CS(=O)(=O)c1ccc(C(=O)NCC(=O)NC2C3CC4CC(C3)CC2C4)cc1[N+](=O)[O-]", "note": "(stereo not given)", "Potency": "11.3 µM (active)"}, {"smiles": "CCN1CCN(C(=O)COC(=O)c2ccc(S(C)(=O)=O)c([N+](=O)[O-])c2)C(C)C1", "note": "(stereo not given)", "outcome": "inactive"}, {"smiles": "O=C(COC(=O)c1ccc(Cl)c([N+](=O)[O-])c1)NC1C2CC3CC(C2)CC1C3", "note": "(stereo not given)", "outcome": "inactive"}, {"smiles": "COc1cccc(CNC(=O)COC(=O)c2ccc(S(C)(=O)=O)c([N+](=O)[O-])c2)c1", "Potency": "64.6 µM (active)"}, {"smiles": "CC(C)CN1CCN(C(=O)COC(=O)c2ccc(S(C)(=O)=O)c([N+](=O)[O-])c2)CC1", "Potency": "42.4 µM (active)"}, {"smiles": "CC1CCN(C(=O)C(C)OC(=O)c2ccc(S(C)(=O)=O)c([N+](=O)[O-])c2)CC1", "note": "(stereo not given)", "Potency": "6.4 µM (active)"}, {"smiles": "C[S+](=O)([O-])c1ccc(C(=O)OCC(=O)NC2C3CC4CC(C3)CC2C4)cc1", "note": "(stereo not given)", "outcome": "inactive"}, {"smiles": "CS(=O)(=O)c1ncc(C(=O)OCC(=O)NC2C3CC4CC(C3)CC2C4)cn1", "note": "(stereo not given)", "Potency": "3.2 µM (active)"}, {"smiles": "CS(=O)(=O)c1ccc(C(=O)OCC(=O)N2Cc3ccccc3C2)cc1[N+](=O)[O-]", "Potency": "3 µM (active)"}, {"smiles": "O=C(COC(=O)c1ccc(F)c([N+](=O)[O-])c1)NC1C2CC3CC(C2)CC1C3", "note": "(stereo not given)", "Potency": "14.3 µM (active)"}, {"smiles": "CS(=O)(=O)c1ccc(C(=O)OC(C(=O)NC2C3CC4CC(C3)CC2C4)c2ccccc2)cc1[N+](=O)[O-]", "note": "(stereo not given)", "Potency": "3.9 µM (active)"}, {"smiles": "CS(=O)(=O)c1ccc(C(=O)OCC(=O)N2CCCc3ccccc32)cc1[N+](=O)[O-]", "Potency": "2.3 µM (active)"}, {"smiles": "CS(=O)(=O)c1ccc(C(=O)OCC(=O)N2CCC(Cc3ccccc3)CC2)cc1[N+](=O)[O-]", "Potency": "8.2 µM (active)"}, {"smiles": "CC(=O)c1cccc(NC(=O)COC(=O)c2ccc(S(C)(=O)=O)c([N+](=O)[O-])c2)c1", "outcome": "inactive"}, {"smiles": "O=C(COC(=O)c1cc([N+](=O)[O-])ccc1F)NC1C2CC3CC(C2)CC1C3", "note": "(stereo not given)", "outcome": "inactive"}, {"smiles": "CCCC1CCN(C(=O)COC(=O)c2ccc(S(C)(=O)=O)c([N+](=O)[O-])c2)CC1", "Potency": "3.3 µM (active)"}, {"smiles": "Cc1cc(C(=O)OCC(=O)NC(=O)C2CCCCC2)ccc1[N+](=O)[O-]", "outcome": "inactive"}, {"smiles": "CC(=O)c1cccc(NC(=O)C(C)OC(=O)c2ccc(S(C)(=O)=O)c([N+](=O)[O-])c2)c1", "note": "(stereo not given)", "Potency": "50.9 µM (active)"}, {"smiles": "O=C(COC(=O)c1ccc2ncsc2c1)NC(=O)C1CCCCC1", "outcome": "inactive"}, {"smiles": "CS(=O)(=O)c1ccc(-c2nnc(-c3ccccc3)o2)cc1[N+](=O)[O-]", "outcome": "inactive"}, {"smiles": "CS(=O)(=O)c1ccc(C(=O)OCC(=O)N2CCN(CCC3CCCCC3)CC2)cc1[N+](=O)[O-]", "Potency": "7.6 µM (active)"}, {"smiles": "CC(OC(=O)c1ccc(S(C)(=O)=O)c([N+](=O)[O-])c1)C(=O)NC12CC3CC(CC(C3)C1)C2", "note": "(stereo not given)", "Potency": "2.1 µM (active)"}, {"smiles": "CS(=O)(=O)c1ccc(C(=O)OCC(=O)N2CCCCC2)cc1[N+](=O)[O-]", "Potency": "20.5 µM (active)"}, {"smiles": "CS(=O)(=O)c1ccc(C(=O)OCC(=O)Nc2cc(C(F)(F)F)ccc2Cl)cc1[N+](=O)[O-]", "outcome": "inactive"}, {"smiles": "CS(=O)(=O)c1ccc(C(=O)OCC(=O)NCC2CCCO2)cc1[N+](=O)[O-]", "note": "(stereo not given)", "outcome": "inactive"}, {"smiles": "C[S+](=O)([O-])c1ccc(C(=O)OCC(=O)N2CCN([S+](C)(=O)[O-])CC2)cc1[N+](=O)[O-]", "outcome": "inactive"}]}]}
